Inconclusive results are not listed. A call without a number means that no potency is given here. Active and inactive are the calls of the source. Calls come from the whole dose curve; as a rule, active = well fitted cell-killing curve with a large enough effect in the repeat runs; inconclusive = weak or mixed curves, or effect the other way; inactive = no such curve, though single readings can be large or run the other way.

For 40 compounds, Potency results are on record in PubChem BioAssay (Tox21).
Potency is the fitted concentration of half-maximal effect.

This test in a line: qHTS assay to identify small molecule agonists of the estrogen receptor alpha (ER-alpha) signaling pathway in the presence of an antagonist - cell viability counter screen (AID 1259386). Note: nearly all actives have a fitted effect of over 30% in size. As to conditions: VM7Luc4E2 viability, CellTiter-Fluor fluorescence, 22 h; series mostly up to 92.4 µM. From the text: National Center for Advancing Translational Sciences [NCATS]
NIH Chemical Genomics Center [NCGC]
U.S. Environmental Protection Agency [EPA]
National Institutes of Environmental Health Sciences [NIEHS]
National Toxicology Program [NTP]
U.S. Food and Drug Administration [FDA]
Estrogen receptor (ER), a member of nuclear hormone receptor plays an important role in development, metabolic homeostasis and reproduction. Two subtypes of ER, ER-alpha and ER-beta, have similar expression patterns with some uniqueness in both types. Endocrine disrupting chemicals (EDCs) and their interactions with steroid hormone receptors like ER causes disruption of normal endocrine function. Therefore, it is important to understand the effect of environmental chemicals in ER signaling pathway. For identifying ER agonists, VM7Luc4E2 cell line has been used in the current assay.
VM7Luc4E2 cell line (provided by Denison MS, University of California) endogenously expresses full-length ER-alpha and is stably transfected with a plasmid containing four estrogen responsive elements (ERE) upstream of a luciferase reporter gene. This current screening for measuring luciferase reporter gene activity using VM7Luc4E2 cells against Tox21 10K library collection is a confirmation study on agonist mode screening in presence of ER-antagonist (ICI-182,780) at 10.0nM final concentration. The cytotoxicity of the compounds was tested in parallel by measuring the cell viability using CellTiter-Fluor assay system (Promega, Madison, WI) in the same wells.
Tox21 Assay Protocol Summary:
VM7Luc4E2 cells were cultured in phenol red free assay medium containing 10% charcoal stripped FBS for 5 days prior to the assay. The cells were dispensed at 4,000 cells in 4uL of assay medium per well into white wall/solid-bottom 1536-well plates (Corning Life Sciences, Corning, NY) using a Multidrop Combi (Thermo Fisher Scientific Inc., Waltham, MA) dispenser. After the assay plates were incubated at 37C and 5% CO2 for 24hr, 1uL of 10.0nM (final concentration) ICI-182,780 or assay buffer was added using two separate tips of Flying Reagent Dispenser (FRD, Aurora Discovery, San Diego, CA). Then 23nL of compounds dissolved in DMSO at 15 concentrations and positive controls or DMSO only was transferred to the assay plates by a Pintool station (Wako, San Diego, CA). The assay plates were incubated at 37C and 5% CO2 for 22hr. After 21hr incubation at 37C, 1uL/well CellTiter-Fluor reagent (Promega Corporation, Madison, WI) was added to each well using FRD and after 1hr incubation at 37C and 5% CO2, the fluorescence signal was measured on ViewLux plate reader (PerkinElmer, Shelton, CT).
On the technique in general: In qHTS, concentration-response curves come from the screen itself.
As to `ClC1=C(Cl)[C@]2(Cl)[C@@H]3[C@@H](Cl)[C@@H](Cl)C[C@@H]3[C@@]1(Cl)C2(Cl)Cl`, the Potency entry was “inactive”.
The result for `BrC(Br)Br` reads “inactive”.
Under `CCOC(=O)c1ccccc1S(=O)(=O)NC(=O)Nc1nc(Cl)cc(OC)n1` stands “inactive”.
As to `Clc1ccc(-c2ccccc2)cc1`, the Potency entry is “inactive”.
Under `ClC1=C(Cl)[C@]2(Cl)[C@@H]3[C@@H](Cl)[C@H](Cl)C[C@@H]3[C@@]1(Cl)C2(Cl)Cl` stands “inactive”; under `Cc1ccc(OP(=O)(Oc2ccccc2)Oc2ccccc2)cc1`, “inactive”; under `CC(C)(O)c1cnn2c(-c3ccc(F)c(-c4c(F)cccc4C#N)c3)cnc2n1`, “inactive”.
Regarding `S=C=Nc1cccc2ccccc12`, the Potency was 60.5 µM (active).
Under `COC(=O)N(C(=O)N1COC2(C(=O)OC)Cc3cc(Cl)ccc3C2=N1)c1ccc(OC(F)(F)F)cc1` (stereo not given) stands “inactive”; under `ClCc1ccccc1CCl`, “inactive”; under `Nc1ccccc1C(=O)Oc1ccc2ccccc2c1`, “inactive”.
The result for `Cc1cc(C(C)(C)c2cc(C)c(O)c(C)c2)cc(C)c1O` reads “inactive”.
Under `CN(C)C(=S)S` stands “inactive”; under `COc1cc(N)c(Cl)cc1C(=O)NC1CN2CCC1CC2` (stereo not given), “inactive”; under `CC(C)(C)c1cc([N+](=O)[O-])cc(C(C)(C)C)c1O`, 8.63 µM (active).
For `CC(C)OC(=O)C(O)(c1ccc(Cl)cc1)c1ccc(Cl)cc1`, the Potency entry was “inactive”.
The result for `CNC(C)Cc1ccc2c(c1)OCO2` (stereo not given) reads “inactive”; that for `CC(=O)[O-].CC(=O)[O-].[Hg+2]`, 21.7 µM (active).
In the case of `N#CC(Cl)Cl`, the Potency entry is “inactive”.
The result for `COP(=S)(OC)Oc1cc(Cl)c(Br)cc1Cl` reads “inactive”.
Under `O=[N+]([O-])c1ccc2ccc3cccc4ccc1c2c34` stands 38.5 µM (active).
The result for `CCCN(CCC)CCc1c[nH]c2ccccc12` reads “inactive”; that for `CCN(CC)C(=S)[S-].CCN(CC)C(=S)[S-].[Zn+2]`, 12.1 µM (active).
`ClC1=C(Cl)C2(Cl)C3C(Cl)C=CC3C1(Cl)C2(Cl)Cl` (stereo not given): the Potency result was “inactive”.
The result for `CC(=O)O[C@H]1CC[C@@]2(C)C(=CC[C@@H]3[C@@H]2CC[C@]2(C)C(=O)CC[C@@H]32)C1` reads “inactive”.
The result for `CC(C)CBr` reads “inactive”.
The result for `CN(C)C1CSSSC1` reads “inactive”; that for `Cc1cc(C(F)(C(F)(F)F)C(F)(F)F)ccc1NC(=O)c1cccc(I)c1C(=O)NC(C)(C)CS(C)(=O)=O`, “inactive”; that for `O=S(=O)(c1ccc(Cl)cc1)c1ccc(Cl)cc1`, “inactive”.
On to `CC1(C)CC/C(=C/c2ccc(Cl)cc2)C1(O)Cn1cncn1` (stereo not given), for which the Potency entry was “inactive”.
Under `COP(=O)(OC)SCn1c(=O)oc2cc(Cl)cnc21` stands “inactive”; under `N#Cc1ccccc1N`, “inactive”.
Regarding `Nc1ccc(Sc2ccc(N)cc2)cc1`, the Potency result is “inactive”.
With `ClCCN1CCOCC1`, the Potency result is “inactive”.
Under `CCOP(=S)(OCC)SCS(=O)(=O)CC` stands “inactive”; under `CC(=O)C(Cl)(Cl)Cl`, 18.7 µM (active).
As to `Nc1ccccc1C(=O)OC/C=C/c1ccccc1`, the Potency entry is “inactive”.
As to `C[As+](C)(C)CC(=O)[O-]`, the Potency entry was “inactive”.
`N#C/C=C/C#N`: the Potency result was “inactive”.
Under `c1cc[c]([Sb]([c]2ccccc2)[c]2ccccc2)cc1` stands “inactive”.
